IMPase Li inh: IMPase inhibition in cells with lithium potentiation; CHO-M1 cells, IP1 TR-FRET (IP-One), carbachol + lithium; Potency, µM (top dose mostly 59.4 µM), for the others: at the top dose activity, negative = IMPase inhibition, actives largely listed as inhibitors; hit rate 0.35% among 210,000; AID 1457;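 note: IP1 builds up when IMPase is blocked and the TR-FRET signal falls; plate controls were basal vehicle for no effect and high inhibitor control for full effect; nearly all actives have a fitted effect of over 50% in size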
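Concentration–response in CHO-M1 cells, lithium-potentiated; 30 min at 37C. IP1 detected by competitive TR-FRET after 10 min lysis at RT. Hill-fitted AC50.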
ALDH1A1 block: ALDH1A1 (human) enzyme inhibition; Purified ALDH1A1, NADH fluorescence, propionaldehyde substrate; Potency, µM (titrated, usually from 75.3 µM), for inactives: at the highest dose activity, negative = inhibition, usual class: inhibitors; hit rate 7.3% among 220,000; active = well fitted inhibition curve with a large enough effect, not every such curve was filed as active; inconclusive = small, poorly fitted or top-dose-only effect, or another doubt; inactive = no such curve, though single readings can be large or run the other way;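 note: plate controls were no enzyme wells and a reference inhibitor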
Lamin A splicing: LMNA splicing modulation; HeLa LMNA splicing GFP/RFP minigene ratio, 48 h; Potency, µM (series often up to 46.1 µM), inactives show at the highest dose ratio change, negative = inhibition, actives largely listed as inhibitors; hit rate 0.01% among 200,000; AID 1487; active = well fitted inhibition curve with a large enough effect in the signal ratio, with a control signal flat, not every such curve was filed as active; inconclusive = small, poorly fitted or top-dose-only effect, or effect the other way, or a change in a side signal; the % refers to the signal ratio
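S3 HeLa cells stably expressing lamin A-EGFP splicing minigene plus DsRed2, 600 cells/well, 48 h compound exposure at 37C. Laser-scanning cytometry; analysed as GFP (500-530 nm)/RFP (575-640 nm) total intensity ratio; 0.5% DMSO vehicle.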
HPGD inh: inhibitors of human 15-hydroxyprostaglandin dehydrogenase (HPGD) | P15428 | purified HPGD, NADH fluorescence kinetic, PGE2 substrate | Potency, µM, inactives show at the highest dose activity change, negative = inhibition, most hits filed as inhibitors | hit rate 4.3% among 150,000 | AID 894; active = well fitted inhibition curve with a large enough effect, not every such curve was filed as active; inconclusive = small, poorly fitted or top-dose-only effect, or another doubt; inactive = no such curve, though single readings can be large or run the other way
Target sequence (P15428 whole entry, looked up): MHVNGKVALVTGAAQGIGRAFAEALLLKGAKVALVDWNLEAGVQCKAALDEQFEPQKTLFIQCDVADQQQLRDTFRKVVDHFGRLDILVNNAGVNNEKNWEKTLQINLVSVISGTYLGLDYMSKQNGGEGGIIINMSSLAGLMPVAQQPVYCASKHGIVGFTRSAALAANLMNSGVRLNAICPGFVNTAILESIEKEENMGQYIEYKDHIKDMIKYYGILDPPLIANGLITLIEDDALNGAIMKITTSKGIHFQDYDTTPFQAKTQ
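NADH formation kinetics: reaction with 30 uM PGE2 and 1 mM NAD+ (final), 20 nM enzyme, Tris-HCl pH 8 with Tween 20, after 15 min compound preincubation at room temperature. Fluorescence change, last versus first of five reads.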
Luc counter: blocks Kinase-Glo luciferase, a counter-screen artifact; Kinase-Glo luciferase, ATP luminescence, 8 min; Q27757; Potency, µM (titrated, usually from 38.3 µM), for inactives: at the highest dose activity change, negative = inhibition, actives largely listed as inhibitors; hit rate 0.28% among 200,000; note: nearly all actives have a fitted effect of over 60% in size
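Luminescence was the read-out, taken after 8-minute incubation at ambient temperature. Luciferase turned over luciferin with 10 uM ATP in imidazole pH 7.2 buffer containing KCl, MgCl2, Tween 20 and BSA.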
Numbers without * were called inactive; ? = inconclusive; / = not tested or not shown; [ ] = dose if it differs, or a comment. Sampled rows, rich in hits. Any-hit rate of the full collection: about 9%. Unless noted, calls come from the whole dose curve; as a rule, active = well fitted curve in the direction sought with a large enough effect; inconclusive = small, poorly fitted or top-dose-only effect, or another doubt; inactive = no such curve, though single readings can be large; an effect the other way counts as inactive or inconclusive. Unless noted, % is set by controls: 0 for no effect and ±100 for the full control effect; potency is the fitted concentration of half-maximal effect.

SMILES | IMPase Li inh | ALDH1A1 block | Lamin A splicing | HPGD inh | Luc counter
COC(=O)C1(CCSC)NC(c2ccc(O)c(OC)c2)C2C(=O)N(c3ccc(C)cc3)C(=O)C21 (stereo not drawn) | -6% | 6% | -1%[46 µM] | / | 1%
Cc1cccc2cc(C(c3nnnn3CC3CCCO3)N3CCc4ccccc4C3)c(=O)[nH]c12 (stereo not drawn) | 1%[38.3 µM] | 13µM* | 1% | -24% | 2%
O=C(O)CS(=O)(=O)c1ccc(C(F)(F)F)cn1 | 9% | -1% | 15%[46 µM] | / | -1%
O=C1CCC2S/C(=C/Nc3ccc(C(F)(F)F)cc3)C(=O)N12 (stereo not drawn) | 22% | 13µM* | 7%[46 µM] | / | -3%
COc1ccc(C)cc1NC(=O)CSc1nc(=O)n(Cc2ccccn2)c2c1CCC2 | / | / | -13%[46 µM] | / | /
C=CCOc1ccc(C2C(C(=O)c3ccco3)=C(O)C(=O)N2c2nnc(C)s2)cc1 (stereo not drawn) | 11µM* | ? | / | / | -1%
O=[n+]1c2c(n([O-])c3cc(F)ccc31)CCCC2 | 8%[38.3 µM] | -2% | 7% | -22% | 12%
O=C(NCc1ccco1)c1cc2ccc(O)cc2oc1=O | ? | ? | 17% | ? | 5µM*
CCOc1ccc(S(=O)(=O)N/N=C(\C)C2CCCCC2)cc1 | 3% | 1.8µM* | -2% | -8% | 3%
CC1=Nn2c(nnc2-c2ccccc2Cl)SC1 | 8%[38.3 µM] | -11% | 2% | 25µM* | 0%
COc1ccc(OCC(=O)O/N=C(\N)Cc2cccs2)cc1 | 1% | -10% | 1% | -16% | -2%
COc1ccc2c(c1)c(CC(=O)OCC(=O)O)c(C)n2C(=O)c1ccc(Cl)cc1 | 3% | 8% | 19%[46 µM] | -12% | 2%
Cc1csc(NC(=O)CSc2nnc(Cn3c(=O)sc4ccccc43)n2-c2ccccc2)n1 | 10%[38.3 µM] | ? | -3% | -22% | 1%
CC(=O)N1CCN(C(=S)c2ccc([N+](=O)[O-])cc2)CC1 | 13%[38.3 µM] | 22µM* | -9% | 32µM* | 6%
CC(=O)NNC(=S)NC(=O)c1cccc([N+](=O)[O-])c1 | -2% | 8.9µM* | -1% | 28µM* | 1%
CCN(CC)c1ccc(N)cc1 | 29% | 3.2µM* | / | -16% | /
CCC(Oc1ccc(F)cc1)C(=O)Nc1nc2c(s1)CCCC2 (stereo not drawn) | / | / | -2%[46 µM] | / | /
O=C1NC2(CCCCC2)C(=O)N1Cc1cccc(C(F)(F)F)c1 | 1% | -9% | / | / | -5%
CCCCn1nnc(NC(=S)NC(=O)c2ccc(-c3cccc(Cl)c3Cl)o2)n1 | / | 3.5µM* | -1% | / | /
CCOC(=O)N1CCN(C(=O)c2ccc(OC)c(S(=O)(=O)N3CCOCC3)c2)CC1 | 1% | -4% | ? | / | 3%
O=C1NC(=O)C(=C2CCCCCC2)S1 | 0% | 4% | 3% | ? | 1%
Nc1cc(N)nc(SCC(=O)c2ccccc2)n1 | -19%[38.3 µM] | ? | 2% | -29% | -6%
CC(C)COC(=O)n1ccc(C(=O)N2CCCCC2)n1 | -7%[38.3 µM] | -3% | 2% | 10µM* | 0%
Nc1cnn(Cc2ccccc2F)c1 | 9% | 14µM* | -12%[46 µM] | / | 2%
Cc1ccc(-c2ccc(/C=C3\C(=O)ON=C3c3ccccc3)o2)c([N+](=O)[O-])c1 | 21%[38.3 µM] | 8.9µM* | ? | 1.3µM* | 2%
SMILES | IMPase Li inh | ALDH1A1 block | Lamin A splicing | HPGD inh | Luc counter
CCc1nc(SCC(=O)N2CCC(C)CC2)c2c(=O)n(C)c(=O)n(C)c2n1 | 12% | 11µM* | 1% | -10% | 1%
COc1ccc2cc(C(c3nnnn3CCc3ccccc3)N3CCCC(C)C3)c(=O)[nH]c2c1 (stereo not drawn) | -11%[38.3 µM] | 32µM* | 0% | -9% | -2%
CCOC(=O)/C(=C\c1ccc(Cl)cc1)c1nc2sc(C)c(C)c2c(=O)[nH]1 | 15% | 25µM* | ? | 22µM* | -2%
Cc1nn(C)c(C)c1N1C(=O)c2cccc3c(Br)ccc(c23)C1=O | 6% | 2% | ? | -20% | -6%
CC(=O)Nc1cccc2c1C(=O)N(c1ccccc1OC(C)=O)C2=O | -12% | -6% | / | / | 0%
O=C(c1ccc(Sc2ccc(F)cc2)c([N+](=O)[O-])c1)N1CCOCC1 | 13% | 17% | / | / | 0%
CCc1cc2ccc(OC)cc2nc1SCC(=O)NNC(=O)c1ccco1 | 0% | 6.3µM* | -15%[46 µM] | / | 2%
